# Measurements as given in PubChem BioAssay (NCATS).
# Inconclusive results are not listed. Values without a mark were called inactive. Active and inactive are the calls of the source. Unless noted, calls follow the shape of the dose curve; as a rule, active = well fitted curve in the direction sought with a large enough effect; inconclusive = small, poorly fitted or top-dose-only effect, or another doubt; inactive = no such curve, though single readings can be large or run the other way.
# Assay: qHTS for differential inhibitors of proliferation of Plasmodium falciparum line HB3 (AID 1886);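 also: parasites grown with compound for 72 h before SYBR Green readout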; also: potency is read from the fitted curve at half-maximal effect;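 as to activity change, negative = inhibition: plate controls were vehicle for no effect and reference inhibitor for full effect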
# Conditions: Potency: Plasmodium falciparum HB3 proliferation inhibition; series mostly up to 28.7 µM; activity change, negative = inhibition: at the top concentration
Compound,"activity change, negative = inhibition",Potency
CC(N)=NCCCC(N)C(=O)O (stereo not given),-1.2%,–
Cc1cn([C@H]2C[C@@H](N=[N+]=[N-])[C@@H](CO)O2)c(=O)[nH]c1=O,-5.78%,–
CN=C(N)NCCCC(N)C(=O)O (stereo not given),3.02%,–
COc1c2c(nc3ccccc13)OC(C(C)(O)CO)C2 (stereo not given),-8.22%,–
CN1C2CC(OC(=O)C(CO)c3ccccc3)CC1C1OC12 (stereo not given),-8.96%,–
CC(C)C1NC(=O)[C@H](CCCCN)NC(=O)[C@@H](Cc2c[nH]c3ccccc23)NC(=O)[C@H](Cc2ccc(O)cc2)NC(=O)[C@H](C)N(C)C(=O)[C@H](Cc2ccccc2)NC1=O (stereo not given in full),-4.47%,–
NCCC(=O)NCCc1cnc[nH]1,-1.3%,–
O=C(Cc1ccc(Cl)c(Cl)c1)OCCN1CCCC1,0.216%,–
Cc1ccccc1N1CCN(S(=O)(=O)C[C@]23CCC(CC2NC(=O)[C@@H](N)CCS(C)(=O)=O)C3(C)C)CC1 (stereo not given in full),-27.6%,–
NC(=O)C1=CN(C2OC(COP(=O)(O)OP(=O)(O)OC[C@H]3O[C@@H](n4cnc5c(N)ncnc54)[C@H](OP(=O)(O)O)[C@H]3O)C(O)C2O)C=CC1 (stereo not given in full),-20.4%,–
OC[C@H]1O[C@@H](n2cnc3c(NCCc4ccccc4)ncnc32)[C@H](O)[C@H]1O,3.41%,–
CCCCCCCCCCCCCCC/C=C/[C@@H](O)[C@H](NC(=O)CCCCCCCCCCCCC)OC (tested in a mixture with another compound),0.22%,–
CNc1ncnc2c1ncn2[C@@H]1O[C@H](CO)[C@H](O)[C@H]1O,-16.2%,–
NCCNC(=O)c1ccc(Cl)cc1,-8.51%,–
NC(=NCCC[C@H](N)C(=O)O)NO,-4.78%,–
OC[C@H]1O[C@@H](n2cnc3c(Nc4ccccc4)ncnc32)[C@H](O)[C@H]1O,8.15%,–
N[C@H](Cc1ccc(O)c(O)c1)C(=O)O,-17.3%,–
NC(=S)c1ccc[n+]([C@@H]2O[C@@H](COP(=O)([O-])OP(=O)(O)OC[C@H]3O[C@@H](n4cnc5c(N)ncnc54)[C@H](OP(=O)(O)O)[C@H]3O)C(O)C2O)c1 (stereo not given in full),-6.13%,–
O=C(O)CC[C@H](NC(=O)c1ccccc1C(=O)O)C(=O)O,-1.52%,–
NCC1OC(O[C@@H]2[C@H](O)[C@@H](OC3C(O)C(N)CC(N)C3OC3OC(CO)C(O)C(O)C3N)O[C@@H]2CO)C(N)C(O)C1O (stereo not given in full),-8.07%,–
COc1cc(=O)n(C)c2c(OCC(O)C(C)(C)O)cccc12 (stereo not given),-13.2%,–
C[C@]12CCC(=O)C=C1CC[C@@H]1C2[C@@H](O)C[C@@]2(C)[C@H]1CC[C@]2(O)C(=O)CO (stereo not given in full),-15.5%,–
CN1C(=O)CCC1c1cccnc1 (stereo not given),-1.03%,–
CC(=O)O[C@H]1C[C@@H]2CCC3C(CC[C@@]4(C)[C@H]3C[C@H]([N+]3(C)CCCCC3)[C@@H]4OC(C)=O)[C@@]2(C)C[C@@H]1[N+]1(C)CCCCC1 (stereo not given in full),-27.2%,–
N=C(N)SCCc1cccc(CCSC(=N)N)c1,–,8.91 µM (active)

# Assay: qHTS Assay for Modulators of Human Peripheral Myelin Protein 22 (PMP22) Expression/Activity (AID 1967; active = well fitted curve in the direction sought with a large enough effect in the signal ratio; the % refers to the signal ratio;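 also: 0% = untreated cells and 100% end not stated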)
# Conditions: Cell-based PMP22 reporter, dual-color luciferase ratio, 0% = compound-free control cells, mouse Pmp22 promoter in mouse Schwann cells; series mostly up to 115 µM; activity change (ratio): at the top concentration
# Summary of the method: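 Engineered MSC80 cells, Pmp22-promoter green and EF-alpha red luciferase reporters; 24h compound treatment at 37 °C. Concentration-response fits on green, red and ratio signals, each overlap-corrected, with %Activity normalized to untreated wells.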
row,Compound,activity change (ratio)
1,CC(N)=NCCCC(N)C(=O)O (stereo not given),1.02%
2,CN=C(N)NCCCC(N)C(=O)O (stereo not given),6.01%
3,COc1c2c(nc3ccccc13)OC(C(C)(O)CO)C2 (stereo not given),-24.7%
4,CN1C2CC(OC(=O)C(CO)c3ccccc3)CC1C1OC12 (stereo not given),14.5%
5,NCCC(=O)NCCc1cnc[nH]1,21.1%
6,O=C(Cc1ccc(Cl)c(Cl)c1)OCCN1CCCC1,2.95%
7,CC(=O)[C@@]1(O)CC[C@H]2C3CCC4=CC(=O)CC[C@]4(C)C3CC[C@@]21C (stereo not given in full),27.6%
8,OC[C@H]1O[C@@H](n2cnc3c(NCCc4ccccc4)ncnc32)[C@H](O)[C@H]1O,17.3%
9,CCCCCCCCCCCCCCC/C=C/[C@@H](O)[C@H](NC(=O)CCCCCCCCCCCCC)OC (tested in a mixture with another compound),28.3%
10,NC(=NCCC[C@H](N)C(=O)O)NO,15.2%
11,N[C@H](Cc1ccc(O)c(O)c1)C(=O)O,11.5%
12,Nc1nc(Nc2ccccc2)nc2c1ncn2[C@@H]1O[C@H](CO)[C@H](O)[C@H]1O,13.8%
13,NC(=S)c1ccc[n+]([C@@H]2O[C@@H](COP(=O)([O-])OP(=O)(O)OC[C@H]3O[C@@H](n4cnc5c(N)ncnc54)[C@H](OP(=O)(O)O)[C@H]3O)C(O)C2O)c1 (stereo not given in full),0.102%
14,O=C(O)CC[C@H](NC(=O)c1ccccc1C(=O)O)C(=O)O,0.938%
15,NCC1OC(O[C@@H]2[C@H](O)[C@@H](OC3C(O)C(N)CC(N)C3OC3OC(CO)C(O)C(O)C3N)O[C@@H]2CO)C(N)C(O)C1O (stereo not given in full),8.75%
16,COc1cc(=O)n(C)c2c(OCC(O)C(C)(C)O)cccc12 (stereo not given),23.7%
17,C[C@]12CCC(=O)C=C1CC[C@@H]1C2[C@@H](O)C[C@@]2(C)[C@H]1CC[C@]2(O)C(=O)CO (stereo not given in full),12.4%
18,CN1C(=O)CCC1c1cccnc1 (stereo not given),8.47%
19,CC(=O)O[C@H]1C[C@@H]2CCC3C(CC[C@@]4(C)[C@H]3C[C@H]([N+]3(C)CCCCC3)[C@@H]4OC(C)=O)[C@@]2(C)C[C@@H]1[N+]1(C)CCCCC1 (stereo not given in full),14.6%
20,N=C(N)SCCc1cccc(CCSC(=N)N)c1,17%
